# Results from paper PMC11006913.
# Where a chain is given by its changes, count along the chain named.
# Key:
# Assay in all cases: PBM; 200 nM protein, PBS
# Conditions in all cases: dsDNA, one strand shown
# HOXA7 [1] = biological target: HOXA7 (Homo sapiens, UniProt P31268 116-202)
# HOXA7 [2] = biological target: HOXA7 (Homo sapiens, UniProt P31268 116-202, W177C)
# HOXC10 [3] = biological target: HOXC10 (Homo sapiens, UniProt Q9NYD6 254-340)
# NKX2-4 = biological target: T1, NKX2-4 (Homo sapiens, UniProt Q9H2Z4 175-261, T231S)
# T1 sequence: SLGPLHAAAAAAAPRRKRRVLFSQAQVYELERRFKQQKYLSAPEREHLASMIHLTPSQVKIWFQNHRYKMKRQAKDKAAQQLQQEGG
# NKX2-6 [4] = biological target: T2, NKX2-6 (Homo sapiens, UniProt A6NCS4 118-204, R150C)
# T2 sequence: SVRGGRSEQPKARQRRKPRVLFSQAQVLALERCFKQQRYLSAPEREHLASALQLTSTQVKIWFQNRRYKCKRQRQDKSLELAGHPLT
# NKX2-6 [5] = biological target: T3, NKX2-6 (Homo sapiens, UniProt A6NCS4 118-204, F151L)
# T3 sequence: T2 sequence with C33R, F34L
# NKX3-2 [6] = biological target: NKX3-2 (Homo sapiens, UniProt P78367 192-278, P234S)
# NKX3-2 [7] = biological target: NKX3-2 (Homo sapiens, UniProt P78367 192-278)
# ALX4 [8] = biological target: ALX4 (Homo sapiens, UniProt Q9H161 200-286)
# ALX4 [9] = biological target: ALX4 (Homo sapiens, UniProt Q9H161 200-286, Q225E)
# HOXC10 [10] = biological target: HOXC10 (Homo sapiens, UniProt Q9NYD6 254-340, K271E)
# HOXD13 [11] = biological target: HOXD13 (Homo sapiens, UniProt P35453 263-343, T313R)
# HOXD13 [12] = biological target: HOXD13 (Homo sapiens, UniProt P35453 263-343)
# HOXD13 [13] = biological target: HOXD13 (Homo sapiens, UniProt P35453 263-343, T313A)
# HOXA2 [14] = biological target: HOXA2 (Homo sapiens, UniProt O43364 129-215, R185T)
# HOXA2 [15] = biological target: HOXA2 (Homo sapiens, UniProt O43364 129-215, R185K)
# PROP1 [16] = biological target: PROP1 (Homo sapiens, UniProt O75360 56-141)
# PROP1 [17] = biological target: PROP1 (Homo sapiens, UniProt O75360 56-141, R99H)
# PROP1 [18] = biological target: PROP1 (Homo sapiens, UniProt O75360 56-141, F88S)
# HOXA2 [19] = biological target: HOXA2 (Homo sapiens, UniProt O43364 129-215, Y150S)
# HOXA2 [20] = biological target: HOXA2 (Homo sapiens, UniProt O43364 129-215)
# HOXA2 (Homo sapiens, UniProt O43364 129-215), sequence (O43364 129-215): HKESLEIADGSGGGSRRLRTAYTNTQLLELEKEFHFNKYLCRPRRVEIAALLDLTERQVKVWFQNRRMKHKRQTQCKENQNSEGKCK
# HOXC10 (Homo sapiens, UniProt Q9NYD6 254-340, K271E), sequence (Q9NYD6 254-340 K271E): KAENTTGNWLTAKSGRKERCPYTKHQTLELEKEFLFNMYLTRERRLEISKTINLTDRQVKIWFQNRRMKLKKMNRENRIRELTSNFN
# HOXC10 (Homo sapiens, UniProt Q9NYD6 254-340), sequence (Q9NYD6 254-340): as the sequence (Q9NYD6 254-340 K271E) above, with E18K counted along it
# HOXA7 (Homo sapiens, UniProt P31268 116-202), sequence (P31268 116-202): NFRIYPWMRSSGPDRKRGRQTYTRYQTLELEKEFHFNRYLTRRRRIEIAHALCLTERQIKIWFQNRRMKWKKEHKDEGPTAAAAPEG
# HOXA7 (Homo sapiens, UniProt P31268 116-202, W177C), sequence (P31268 116-202 W177C): as the sequence (P31268 116-202) above, with W62C counted along it
# HOXD13 (Homo sapiens, UniProt P35453 263-343), sequence (P35453 263-343): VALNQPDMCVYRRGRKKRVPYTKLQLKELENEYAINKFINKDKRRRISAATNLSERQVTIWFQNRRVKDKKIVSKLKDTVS
# HOXA2 (Homo sapiens, UniProt O43364 129-215, R185T), sequence (O43364 129-215 R185T): as the sequence (O43364 129-215) above, with R57T counted along it
# HOXA2 (Homo sapiens, UniProt O43364 129-215, Y150S), sequence (O43364 129-215 Y150S): as the sequence (O43364 129-215) above, with Y22S counted along it
# ALX4 (Homo sapiens, UniProt Q9H161 200-286, Q225E), sequence (Q9H161 200-286 Q225E): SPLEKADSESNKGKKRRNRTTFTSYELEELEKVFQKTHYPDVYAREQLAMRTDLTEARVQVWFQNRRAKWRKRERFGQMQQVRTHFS
# PROP1 (Homo sapiens, UniProt O75360 56-141), sequence (O75360 56-141): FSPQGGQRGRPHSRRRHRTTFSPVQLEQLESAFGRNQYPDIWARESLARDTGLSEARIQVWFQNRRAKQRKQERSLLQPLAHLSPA
# PROP1 (Homo sapiens, UniProt O75360 56-141, R99H), sequence (O75360 56-141 R99H): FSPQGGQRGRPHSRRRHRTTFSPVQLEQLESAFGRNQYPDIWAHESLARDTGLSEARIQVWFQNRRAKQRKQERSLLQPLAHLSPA
# NKX3-2 (Homo sapiens, UniProt P78367 192-278, P234S), sequence (P78367 192-278 P234S): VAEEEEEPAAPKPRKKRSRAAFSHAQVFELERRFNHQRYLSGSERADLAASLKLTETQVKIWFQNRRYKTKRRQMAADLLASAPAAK
# HOXA2 (Homo sapiens, UniProt O43364 129-215, R185K), sequence (O43364 129-215 R185K): as the sequence (O43364 129-215) above, with R57K counted along it
# ALX4 (Homo sapiens, UniProt Q9H161 200-286), sequence (Q9H161 200-286): as the sequence (Q9H161 200-286 Q225E) above, with E26Q counted along it
# HOXD13 (Homo sapiens, UniProt P35453 263-343, T313A), sequence (P35453 263-343 T313A): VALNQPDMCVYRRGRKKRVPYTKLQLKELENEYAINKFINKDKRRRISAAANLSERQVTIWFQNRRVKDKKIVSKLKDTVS
# HOXD13 (Homo sapiens, UniProt P35453 263-343, T313R), sequence (P35453 263-343 T313R): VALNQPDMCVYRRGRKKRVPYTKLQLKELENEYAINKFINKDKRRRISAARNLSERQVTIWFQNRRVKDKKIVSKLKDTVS
# NKX3-2 (Homo sapiens, UniProt P78367 192-278), sequence (P78367 192-278): as the sequence (P78367 192-278 P234S) above, with S43P counted along it
# PROP1 (Homo sapiens, UniProt O75360 56-141, F88S), sequence (O75360 56-141 F88S): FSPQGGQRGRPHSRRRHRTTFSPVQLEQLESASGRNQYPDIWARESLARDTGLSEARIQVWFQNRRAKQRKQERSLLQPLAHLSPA
sequence,measurement,setting,value
CACATAAC,binding signal,HOXA7 [1],"9.46 upbm affinity estimate (log intensity, higher = more binding, comparable within an allelic series)"
same,binding signal,HOXA7 [2],"8.81 upbm affinity estimate (log intensity, higher = more binding, comparable within an allelic series)"
GCAAGCGA,binding signal,HOXA7 [1],"8.55 upbm affinity estimate (log intensity, higher = more binding, comparable within an allelic series)"
same,binding signal,HOXA7 [2],"8.45 upbm affinity estimate (log intensity, higher = more binding, comparable within an allelic series)"
GACAGCGA,binding signal,HOXA7 [1],"8.31 upbm affinity estimate (log intensity, higher = more binding, comparable within an allelic series)"
same,binding signal,HOXA7 [2],"8.41 upbm affinity estimate (log intensity, higher = more binding, comparable within an allelic series)"
GTCAGGCA,binding signal,HOXA7 [1],"8.57 upbm affinity estimate (log intensity, higher = more binding, comparable within an allelic series)"
same,binding signal,HOXA7 [2],"8.43 upbm affinity estimate (log intensity, higher = more binding, comparable within an allelic series)"
CCAGGTCG,binding signal,HOXA7 [1],"8.48 upbm affinity estimate (log intensity, higher = more binding, comparable within an allelic series)"
same,binding signal,HOXA7 [2],"8.45 upbm affinity estimate (log intensity, higher = more binding, comparable within an allelic series)"
GATGTTAA,binding signal,HOXC10 [3],"10.8 upbm affinity estimate (log intensity, higher = more binding, comparable within an allelic series)"
CCAGAGGA,binding signal,HOXA7 [1],"8.4 upbm affinity estimate (log intensity, higher = more binding, comparable within an allelic series)"
same,binding signal,HOXA7 [2],"8.47 upbm affinity estimate (log intensity, higher = more binding, comparable within an allelic series)"
CGTGATAA,binding signal,HOXC10 [3],"10.9 upbm affinity estimate (log intensity, higher = more binding, comparable within an allelic series)"
ACTGAAGG,binding signal,HOXA7 [1],"8.48 upbm affinity estimate (log intensity, higher = more binding, comparable within an allelic series)"
same,binding signal,HOXA7 [2],"8.52 upbm affinity estimate (log intensity, higher = more binding, comparable within an allelic series)"
GTACTTTA,binding signal,NKX2-4,"12.8 upbm affinity estimate (log intensity, higher = more binding, comparable within an allelic series)"
TATGCGCA,binding signal,HOXC10 [3],"10.8 upbm affinity estimate (log intensity, higher = more binding, comparable within an allelic series)"
GCACTTTA,binding signal,NKX2-4,"12.8 upbm affinity estimate (log intensity, higher = more binding, comparable within an allelic series)"
same,binding signal,NKX2-6 [4],"11.7 upbm affinity estimate (log intensity, higher = more binding, comparable within an allelic series)"
same,binding signal,NKX2-6 [5],"10.7 upbm affinity estimate (log intensity, higher = more binding, comparable within an allelic series)"
same,binding signal,NKX3-2 [6],"12.5 upbm affinity estimate (log intensity, higher = more binding, comparable within an allelic series)"
same,binding signal,NKX3-2 [7],"12.6 upbm affinity estimate (log intensity, higher = more binding, comparable within an allelic series)"
AGCGCCGA,binding signal,HOXA7 [1],"8.38 upbm affinity estimate (log intensity, higher = more binding, comparable within an allelic series)"
same,binding signal,HOXA7 [2],"8.29 upbm affinity estimate (log intensity, higher = more binding, comparable within an allelic series)"
AAGACGAG,binding signal,HOXA7 [1],"8.4 upbm affinity estimate (log intensity, higher = more binding, comparable within an allelic series)"
same,binding signal,HOXA7 [2],"8.43 upbm affinity estimate (log intensity, higher = more binding, comparable within an allelic series)"
ATTGATTG,binding signal,HOXA7 [1],"10.1 upbm affinity estimate (log intensity, higher = more binding, comparable within an allelic series)"
same,binding signal,HOXA7 [2],"8.75 upbm affinity estimate (log intensity, higher = more binding, comparable within an allelic series)"
CACCGCTA,binding signal,HOXA7 [1],"8.52 upbm affinity estimate (log intensity, higher = more binding, comparable within an allelic series)"
same,binding signal,HOXA7 [2],"8.43 upbm affinity estimate (log intensity, higher = more binding, comparable within an allelic series)"
CGAGGACG,binding signal,HOXA7 [1],"8.54 upbm affinity estimate (log intensity, higher = more binding, comparable within an allelic series)"
same,binding signal,HOXA7 [2],"8.4 upbm affinity estimate (log intensity, higher = more binding, comparable within an allelic series)"
CTTTTTTA,binding signal,HOXC10 [3],"11.2 upbm affinity estimate (log intensity, higher = more binding, comparable within an allelic series)"
CTGGTGGC,binding signal,HOXC10 [3],"9.99 upbm affinity estimate (log intensity, higher = more binding, comparable within an allelic series)"
same,binding signal,ALX4 [8],"7.93 upbm affinity estimate (log intensity, higher = more binding, comparable within an allelic series)"
same,binding signal,ALX4 [9],"8.14 upbm affinity estimate (log intensity, higher = more binding, comparable within an allelic series)"
same,binding signal,HOXC10 [10],"10.1 upbm affinity estimate (log intensity, higher = more binding, comparable within an allelic series)"
GCACGTTA,binding signal,HOXC10 [3],"10.7 upbm affinity estimate (log intensity, higher = more binding, comparable within an allelic series)"
AACAATCA,binding signal,HOXC10 [3],"10.9 upbm affinity estimate (log intensity, higher = more binding, comparable within an allelic series)"
GTTTACGA,binding signal,HOXC10 [3],"12.2 upbm affinity estimate (log intensity, higher = more binding, comparable within an allelic series)"
same,binding signal,HOXD13 [11],"10.8 upbm affinity estimate (log intensity, higher = more binding, comparable within an allelic series)"
same,binding signal,HOXD13 [12],"12.1 upbm affinity estimate (log intensity, higher = more binding, comparable within an allelic series)"
same,binding signal,HOXC10 [10],"11.6 upbm affinity estimate (log intensity, higher = more binding, comparable within an allelic series)"
same,binding signal,HOXD13 [13],"11.9 upbm affinity estimate (log intensity, higher = more binding, comparable within an allelic series)"
CTGCCCCC,binding signal,HOXC10 [3],"9.96 upbm affinity estimate (log intensity, higher = more binding, comparable within an allelic series)"
same,binding signal,HOXA2 [14],"6.91 upbm affinity estimate (log intensity, higher = more binding, comparable within an allelic series)"
same,binding signal,HOXA2 [15],"9.95 upbm affinity estimate (log intensity, higher = more binding, comparable within an allelic series)"
same,binding signal,HOXC10 [10],"9.97 upbm affinity estimate (log intensity, higher = more binding, comparable within an allelic series)"
same,binding signal,PROP1 [16],"6.68 upbm affinity estimate (log intensity, higher = more binding, comparable within an allelic series)"
same,binding signal,PROP1 [17],"6.59 upbm affinity estimate (log intensity, higher = more binding, comparable within an allelic series)"
same,binding signal,PROP1 [18],"6.14 upbm affinity estimate (log intensity, higher = more binding, comparable within an allelic series)"
same,binding signal,HOXA2 [19],"10.3 upbm affinity estimate (log intensity, higher = more binding, comparable within an allelic series)"
same,binding signal,HOXA2 [20],"7.21 upbm affinity estimate (log intensity, higher = more binding, comparable within an allelic series)"
